Dicer inh = inhibitors of human Dicer processing of pre-microRNA; Q9UPY3; cat-ELCCA pre-miR-21 Dicer processing, chemiluminescence; stronger effect = higher value; z-score at 25 µM; hit rate 6% among 47,000; AID 1347074; in the data active = z-score above about 3, passing the limit was not always enough;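 also: plate controls were vehicle for no effect and no enzyme for full effect; higher signal means more uncleaved substrate so more Dicer inhibition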
Target sequence (Q9UPY3 whole entry, looked up): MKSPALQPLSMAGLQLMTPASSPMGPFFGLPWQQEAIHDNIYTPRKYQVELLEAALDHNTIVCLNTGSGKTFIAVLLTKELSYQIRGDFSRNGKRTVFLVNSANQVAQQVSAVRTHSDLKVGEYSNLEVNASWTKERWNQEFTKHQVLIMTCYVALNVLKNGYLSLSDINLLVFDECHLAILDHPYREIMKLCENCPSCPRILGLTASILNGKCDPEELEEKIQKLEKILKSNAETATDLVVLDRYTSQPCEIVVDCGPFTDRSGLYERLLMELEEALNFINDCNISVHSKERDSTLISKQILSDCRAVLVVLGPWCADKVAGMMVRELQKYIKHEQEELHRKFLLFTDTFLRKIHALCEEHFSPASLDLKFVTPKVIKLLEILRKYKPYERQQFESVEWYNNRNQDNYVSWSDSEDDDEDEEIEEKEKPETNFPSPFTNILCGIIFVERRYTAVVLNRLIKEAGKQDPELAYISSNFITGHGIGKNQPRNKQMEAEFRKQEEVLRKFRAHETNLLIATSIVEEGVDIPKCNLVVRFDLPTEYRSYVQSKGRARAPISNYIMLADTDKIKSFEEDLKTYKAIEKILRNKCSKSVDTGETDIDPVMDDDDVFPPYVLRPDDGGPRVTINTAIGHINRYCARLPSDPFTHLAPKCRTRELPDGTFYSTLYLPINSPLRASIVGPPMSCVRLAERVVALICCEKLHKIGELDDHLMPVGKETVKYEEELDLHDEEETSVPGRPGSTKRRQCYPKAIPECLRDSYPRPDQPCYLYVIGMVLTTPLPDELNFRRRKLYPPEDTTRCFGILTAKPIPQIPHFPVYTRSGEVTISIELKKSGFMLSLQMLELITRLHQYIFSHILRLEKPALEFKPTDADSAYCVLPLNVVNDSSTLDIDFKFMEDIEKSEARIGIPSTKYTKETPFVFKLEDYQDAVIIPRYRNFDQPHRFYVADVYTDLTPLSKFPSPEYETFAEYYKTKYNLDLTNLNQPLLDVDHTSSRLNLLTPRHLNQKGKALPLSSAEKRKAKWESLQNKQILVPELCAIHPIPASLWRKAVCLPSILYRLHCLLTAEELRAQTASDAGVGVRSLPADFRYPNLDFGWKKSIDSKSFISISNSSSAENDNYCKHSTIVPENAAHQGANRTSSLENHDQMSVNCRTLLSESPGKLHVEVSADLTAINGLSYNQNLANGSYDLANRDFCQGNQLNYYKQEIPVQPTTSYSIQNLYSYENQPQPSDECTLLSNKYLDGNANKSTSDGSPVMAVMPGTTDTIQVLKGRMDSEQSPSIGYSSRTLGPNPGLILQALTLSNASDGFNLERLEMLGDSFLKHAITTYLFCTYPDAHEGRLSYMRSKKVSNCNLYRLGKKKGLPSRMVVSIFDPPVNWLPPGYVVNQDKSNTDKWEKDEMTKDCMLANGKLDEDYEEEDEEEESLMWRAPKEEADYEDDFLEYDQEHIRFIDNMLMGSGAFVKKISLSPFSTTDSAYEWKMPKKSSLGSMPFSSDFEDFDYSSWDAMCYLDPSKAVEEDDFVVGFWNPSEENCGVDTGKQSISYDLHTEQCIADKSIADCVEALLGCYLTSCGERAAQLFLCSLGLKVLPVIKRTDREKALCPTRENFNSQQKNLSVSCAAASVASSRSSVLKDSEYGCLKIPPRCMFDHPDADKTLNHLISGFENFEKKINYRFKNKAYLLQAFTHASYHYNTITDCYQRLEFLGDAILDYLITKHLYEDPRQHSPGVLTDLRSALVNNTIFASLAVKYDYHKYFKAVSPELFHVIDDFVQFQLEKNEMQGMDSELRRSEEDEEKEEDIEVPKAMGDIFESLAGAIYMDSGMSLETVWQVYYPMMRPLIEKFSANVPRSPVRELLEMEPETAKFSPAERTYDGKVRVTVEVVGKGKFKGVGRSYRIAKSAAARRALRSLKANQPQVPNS
Numbers without * were called inactive. This is one part of a sample in which hits are shown more often than they occur.

SMILES	Dicer inh
CCCCCn1c(-c2cccs2)nc2ccccc21	-0.91
COc1ccc(OCC(O)CNS(=O)(=O)c2c(C)noc2C)cc1 (centres undefined)	-3.1
Cc1cc(Cc2ccc(C(F)(F)F)cc2)c(=O)[nH]n1	3.1*
Cc1cc(Nc2ccc(I)cc2F)c2ccccc2n1	0.74
O=c1c2ccccc2nc(/C=C/c2ccc(O)cc2)n1Cc1ccccc1	-1.2
CSc1ccc(C(=O)NC(=O)NCc2cccc(Cl)c2)s1	1.8
Cc1cccc(-c2nnc(-c3ccccc3)o2)c1	2.6
CCN(CC)CCOC(=O)c1ccc(N[C@@H]2O[C@H](CO)[C@@H](O)[C@H](O)[C@H]2O)cc1	-1.3
Cc1[nH]n(-c2ccccc2)c(=O)c1N=Nc1ccc(Br)cc1	0.46
Oc1ccccc1C1=NN2C(C1)c1cc(Cl)ccc1OC2c1ccsc1 (centres undefined)	12*
c1ccc2c(CN3CCN(Cc4ccncc4)CC3)c[nH]c2c1	0.38
COC(=O)C1=NOC2C(=O)N(c3ccc(C)cc3)C(=O)C12 (centres undefined)	3.6*
COC(=O)c1ccc(C(=O)Nc2c(C(N)=O)oc3ccccc23)cc1	3.6*
C/C(Nc1ccc([N+](=O)[O-])cc1)=C1/CCOC1=O	1.6
O=C(c1cnn2c(C(F)F)cc(-c3ccccc3)nc12)N1CCCc2ccccc21	-1.5
Cc1nn(C(C)(C)C)c(NC(=O)c2ccc(Cl)cc2Cl)c1Br	3.3*
CC(Oc1ccccc1-c1ccccc1)c1n[nH]c(=S)n1C (centres undefined)	2.9
C=CCN1C(C(=O)c2ccccc2)=C(OC(C)=O)c2ccccc2S1(=O)=O	-0.22
N#Cc1cn(-c2ccc(OC(F)(F)F)cc2)c(=O)[nH]c1=O	14
O=C(CN1C(=O)c2cccc3cccc(c23)C1=O)N1CCOCC1	0.47
COc1ccc(/C(O)=C2\C(=O)C(=O)N(Cc3cccnc3)C2c2ccc(OC)c(OC)c2)cc1 (centres undefined)	-0.5
Cn1nc(-c2ccc(-c3ccn(C(=O)c4ccc(Cl)cc4)n3)s2)cc1C(F)(F)F	0.46
COc1ccc(OCc2nnc3n2N=C(c2ccc(OC)cc2)CS3)cc1	5.2*
CCc1ccc2oc(-c3cc(N)ccc3Cl)nc2c1	4.5*
Cc1cc(Sc2ccc([N+](=O)[O-])cn2)c(Cl)cc1Cl	-0.48
SMILES	Dicer inh
C=CCn1c2ccccc2c2nnc(SCC(=O)Nc3c(C)n(C)n(-c4ccccc4)c3=O)nc21	0.96
O=C1NC(c2ccc(O)cc2)Nc2sc3c(c21)CCN(Cc1ccccc1)C3 (centres undefined)	-0.48
COC(=O)c1ccc(Cn2c(C)cc(C)[n+]2C)o1	2.9
Cc1cc2n(n1)C(c1cc(Br)ccc1O)Nc1ccccc1-2 (centres undefined)	4.6*
O=[N+]([O-])c1ccc(CSc2ccc(F)cc2F)c(Cl)c1	-1.2
O=C1c2cccc3cccc(c23)C(=O)C1c1ccccc1	-1.1
NCC(c1ccccc1)c1c[nH]c2ccccc12 (centres undefined)	-0.35
CCOc1ccccc1C1C(C#N)=C2N=C(N)c3ccccc3N2C2=C1C(=O)CC(C)(C)C2 (centres undefined)	1.3
COCCCN=C(Nc1ccc(Br)cc1C)SC	1.9
O=C(O)CCC(=O)NCc1csc2ccc(Cl)cc12	-1.4
CN(C)/C=C1\SCc2ccccc2C1=O	-1.5
CC(C)(C)C(=O)Cn1nnc(-c2cc(C(F)(F)F)cc(C(F)(F)F)c2)n1	11
CC(C)CCN1Cc2ccccc2C1	5.1*
CC(C)S(=O)(=O)C/C(N)=N/OCc1ccc(Cl)cc1	-0.68
CCc1ccccc1Nc1n[nH]c(=S)s1	-2.4
Cc1noc(C(F)(F)F)c1C(=O)O/N=C(\N)c1ccc(Cl)cc1	0.52
COc1cccc(C2CC(=O)NC(SCc3ccccc3)=C2C#N)c1 (centres undefined)	0.04
FC(F)(F)c1cc(Cl)cnc1NN=C1C2CC3CC(C2)CC1C3	3.6
CC1(C)CC(=O)C2=C(C1)OC1=C(C2)C(=O)CC(C)(C)C1	0.85
O=C(CC1(O)C(=O)N(Cc2ccccc2)c2ccc(Br)cc21)c1ccc2c(c1)OCO2 (centres undefined)	2.8
O=C(c1ccncc1)N(c1ccc2oc(=O)sc2c1)S(=O)(=O)c1cccs1	5.5*
Cc1cc2n(n1)C(c1ccc(O)c(O)c1)Nc1c(C)cccc1-2 (centres undefined)	-0.93
O=C(Nc1ccc(Cl)cc1)Nc1csc([N+](=O)[O-])c1	-0.84
c1ccc(CCN2CN(CCCN3CCOCC3)c3nc4ccccc4n3C2)cc1	-1.4
Oc1c(C(c2ccc(F)cc2)N2CCCCC2)ccc2cccnc12 (centres undefined)	3.7*
SMILES	Dicer inh
CN1CCc2c(sc3c2C(=O)NC(c2ccc(-c4cccc(Br)c4)o2)N3)C1 (centres undefined)	-0.57
Cc1c(-c2cc(C(F)(F)F)n3nc(-c4cccs4)cc3n2)sc2ccc(Cl)cc12	-5.7
O=C(NCC1CCCO1)C1Sc2nnc(-c3ccccc3)n2NC1c1ccc(F)cc1 (centres undefined)	-0.07
NC(=O)CN1C(C(=O)c2ccccc2)=C(NCc2ccccc2)c2ccccc2S1(=O)=O	0.71
Cn1c(=O)c2c(nc(Cl)n2Cc2ccccc2)n(C)c1=O	-3.9
CC1(C)CC(=O)c2c(S(C)(=O)=O)sc(Br)c2C1	-1.3
CSc1sc(C(=O)O)c2c1C(=O)CC(C)(C)C2	0.03
C=C(C)CSc1nnc2c3sc4nc(N5CCOCC5)c5c(c4c3ncn12)CC(C)(C)OC5	3.2*
c1cnc2c(SCc3cn4ccccc4n3)cccc2c1	0.04
Cc1cccc(Cl)c1/C=N/NC(=O)Cc1csc(-c2ccccc2)n1	-0.38

Screening results: PubChem, Center for Chemical Genomics, University of Michigan
